# Assay: EMT-state selective cytotoxicity in co-culture – imaging, PC-3E GFP, TEM4-18 mCherry, primary screen (AID 1345086);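 note: cells exposed to compound for 72 h before imaging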
# Conditions: PC-3E GFP / TEM4-18 mCherry co-culture, imaging cell counts; measured here: mesenchymal TEM4-18 mCherry cell survival; at 1 µM
row,SMILES,normalised cell number
1,CO/C(C)=C1/C(=O)C(CO)OC1O (configuration not stated),0.95
2,O=C1Cc2cc(O)ccc2O1,1.14
3,O=C(Nc1ccc(Cl)cc1)Nc1ccc(CO)cc1,1.11
4,C=C[C@](C)(O)CC[C@@H]1[C@@]2(C)CCCC(C)(C)[C@@H]2CC[C@]1(C)O,1.21
5,CC(=O)OC1CCC2(C)C3CC(=O)C4(C)C(CC5OC6(CCC(C)CO6)[C@@H](C)C54)C3CC[C@H]2C1 (some centres not stated),0.93
6,COC(=O)C1O[C@H](OCc2ccccc2)[C@@H](OC(=O)c2ccccc2)[C@@H](OC(=O)c2ccccc2)C1O (some centres not stated),1.2
7,C=C1C(=O)O[C@@H]2C(=O)O[C@@H](CCCCCCCC)[C@H]12,0.89
8,CO[C@H]1OC2COC(c3ccccc3)OC2[C@H](OCc2ccccc2)[C@@H]1OCc1ccccc1 (some centres not stated),1.15
9,CCN1CCN(c2c(F)cc3c(=O)c(C(=O)O)cn4c3c2OC[C@@H]4C)CC1,1
10,O=C1C[C@@H]2[C@H](Br)[C@@H](O)C[C@@H]2O1,0.91
11,COC(=O)C[C@@H]1C2(C)C(=O)C3CC4(OC3(O)C1(C)C)C1=CC(=O)O[C@@H](c3ccoc3)[C@]1(C)CCC42 (some centres not stated),0.96
12,COc1cc(O)c2c(c1C)C(C(C)=O)COC2=O (configuration not stated),0.28
13,O=C(O)C1O[C@@H](O)[C@@H](O)[C@@H](O)C1O (some centres not stated),1.13
14,CC(C)(C)Oc1c(F)c(F)nc(F)c1Cl,0.76
15,C=C(C)n1cc(C(=O)OC)c(=O)c2cc(F)c(F)c(OC)c21,1.14
16,COc1ccc(-c2oc3ccccc3c(=O)c2OC)cc1,1.08
17,C=CCOC(=O)N1C(=O)O[C@H]2C(OC(C)=O)C(COC(C)=O)O[C@H](Sc3ccc(C)cc3)[C@H]21 (some centres not stated),0.97
